# Several values for one entry are separate records, joined by “and”; a condition that tells them apart may be missing. Equal values may be shown once. Values without a mark were called inactive. Inconclusive results are not listed. More than one record can exist for a structure, and the calls need not agree. Activity calls are given as the source filed them. Unless noted, calls follow the shape of the dose curve; as a rule, active = well fitted curve in the direction sought with a large enough effect; inconclusive = small, poorly fitted or top-dose-only effect, or another doubt; inactive = no such curve, though single readings can be large; an effect the other way counts as inactive or inconclusive.
# Columns and labels:
# [1] = molecular target: Peroxisome proliferator-activated receptor alpha (Homo sapiens) (UniProt Q07869); assay: qHTS assay for small molecule agonists of the peroxisome proliferator-activated receptor alpha (PPARalpha) signaling pathway (AID 651778); details: PathHunter PPARalpha complementation, chemiluminescence, 6 h; active compounds read high; also: % of control where 0% means no effect
# Summary of the method: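 Chemiluminescence from complemented enzyme reported PPARalpha activation in cells after 6 hr of compound treatment at 37 C. The detection reagent was incubated for 60 min at room temperature, and compounds were scored as agonists.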
# [2] = qHTS assay for small molecule agonists of the antioxidant response element (ARE) signaling pathway measured by Nrf2-dependant transcriptional activity - cell viability counter screen (AID 720653; active = well fitted curve in the direction sought with a large enough effect in the repeat runs; an effect the other way counts as inactive or inconclusive; also: potency is read from the fitted curve at half-maximal effect; as to max response: % is scaled to controls: 0 for no effect and ±100 for the full control effect); details: ARE-bla HepG2 viability, CellTiter-Glo ATP luminescence, 16 h; max response: active compounds read low
# Summary of the method: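 Cytotoxicity counter screen: intracellular ATP quantified by CellTiter-Glo luminescence in the same ARE-bla HepG2 plates, after 16 h compound exposure and a 2 h beta-lactamase substrate step.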
# [3] = qHTS assay for cell viability of HEK293 cells (AID 743288); details: ATP luminescence (CellTiter-Glo), 18 h, active compounds read low; also: % is scaled to controls: 0 for no effect and ±100 for the full control effect; nearly all actives have a fitted effect of over 50% in size
# Summary of the method: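 Parental HEK293 cells were seeded at 2,000 cells/well, rested at least 5 h at 37 C, then exposed to compounds in DMSO for 18 h at 37 C. Viability was read as ATP-dependent luciferase luminescence after 30 min at room temperature.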
# [4] = qHTS assay for small molecule disruptors of the mitochondrial membrane potential - 5 hr assay (AID 651755; calls by dose curve; also: nearly all actives have a fitted effect of over 40% in size; also: potency is read from the fitted curve at half-maximal effect); details: JC-1-type ratio dye; series mostly up to 92.2 µM
# Summary of the method: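 HepG2, 2,000 cells/well, overnight attach; cpd or DMSO 5 hr, 37C/5% CO2; Mito-MPS 30 min 37C; fluor 490/535 + 540/590 nm.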
# [5] = qHTS assay for small molecule agonists of the antioxidant response element (ARE) signaling pathway measured by Nrf2-dependant transcriptional activity (AID 720636; active = well fitted curve in the direction sought with a large enough effect in the repeat runs; an effect the other way counts as inactive or inconclusive;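 also: HepG2 cells with an ARE-driven luciferase reporter; % of control where 0% means no effect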); details: ARE-luc HepG2, Nrf2 luciferase reporter, 16 h; series mostly up to 92.4 µM
# Summary of the method: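 Attachment 6 hr at 37 C, then compound versus DMSO vehicle for 16 hr in ARE-luc HepG2 cells (1% dialyzed FBS); luminescence recorded 30 min after ONE-Glo addition at room temperature.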
# [6] = qHTS assay for small molecule antagonists of the retinoid-related orphan receptor gamma (ROR-gamma) signaling pathway - cell viability counter screen (AID 720652; active = well fitted curve in the direction sought with a large enough effect in the repeat runs; an effect the other way counts as inactive or inconclusive;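 also: CHO reporter cells with doxycycline-induced ROR-gamma expression; compound exposure lasted 16 hr before ATP read; % is scaled to controls: 0 for no effect and ±100 for the full control effect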); details: RORgamma reporter cell line viability counter screen; series mostly up to 92.2 µM
# Summary of the method: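 Cytotoxicity is quantified via intracellular ATP (CellTiter-Glo luminescence) in doxycycline-induced CHO ROR response element-luciferase reporter cells treated with compound for 16 hr at 37 C, 5% CO2.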
# [7] = qHTS Assay for Identifying Gametocytocidal Compounds (AID 743244); also: potency is read from the fitted curve at half-maximal effect;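 as to max response: % is scaled to controls: 0 for no effect and ±100 for the full control effect; actives lower the fluorescent signal which means gametocytes are killed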; details: P. falciparum 3D7 stage III-V gametocytes, alamarBlue, 72 h; max response: active compounds read low
# Summary of the method: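 P. falciparum 3D7 stage III–V gametocytes (20,000 cells/well) were exposed to compounds for 72 h at 37 °C, 5% CO2. AlamarBlue was then added for 24 h; decreased resorufin fluorescence (Ex 525/Em 598 nm) indicated loss of viability.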
# [8] = qHTS assay for environmental chemicals that activate the Aryl hydrocarbon Receptor (AhR) signaling pathway (AID 651777); details: 1A2-DRE human hepatoma cells, luciferase, 24 h; activation: active compounds read high; also: nearly all actives have a fitted effect of over 15% in size; also: potency is read from the fitted curve at half-maximal effect; as to activation: % of control where 0% means no effect
# Summary of the method: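 Concentration–response screening used 1,200 1A2-DRE cells per well, 24 hr compound exposure (37 C, 5% CO2), and One-Glo luminescence as the AhR-driven CYP1A2 reporter signal.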
# [9] = qHTS for Inhibitors of Ubiquitin-specific Protease USP2a Using CHOP2 as the Reporter: K633 Counterscreen (AID 652168); details: No-enzyme DiUb K48 IQF substrate fluorescence interference, kinetic; series mostly up to 57.5 µM; also: % of control where 0% means no effect
# Summary of the method: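 Cell-free interference counterscreen without USP2a: compounds pinned into enzyme-free buffer (20 mM Tris pH 8, 2 mM beta-mercaptoethanol, 0.05% Chaps), then DiUb K48-4IQF substrate added (100 nM stock); fluorescence read kinetically, Ex 525/Em 598.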
# [10] = qHTS for Inhibitors of Ubiquitin-specific Protease USP2a Using CHOP2 as the Reporter: Cytotox Assay (AID 652170); details: HCT116 viability, CellTiter-Glo luminescence, 72 h; series mostly up to 46.1 µM;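 also: plate controls were DMSO-treated cells for no effect and wells without cells for full effect; nearly all actives have a fitted effect of over 70% in size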
# Summary of the method: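 HCT116 human colon cancer cells, 600 per well in DMEM with 10% FBS, exposed to compounds for 72 hr at 37 deg C. ATP measured by CellTiter-Glo luminescence, normalized to DMSO cells and no-cell background.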
# [11] = molecular target: Ubiquitin carboxyl-terminal hydrolase 2 (Homo sapiens) (UniProt O75604); assay: qHTS for Inhibitors of Ubiquitin-specific Protease USP2a Using CHOP2 as the Reporter: K484 Substrate (AID 652173); details: USP2 cleavage of DiUb K48 IQF substrate, fluorescence; series mostly up to 57.5 µM;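 also: cleavage of internally quenched K48 di-ubiquitin substrate measured as rising fluorescence over time; nearly all actives have a fitted effect of over 70% in size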
# Summary of the method: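 USP2 (dispensed at 5 nM) was pinned with compounds, then DiUb K48 internally quenched fluorescent substrate (dispensed at 100 nM) was added. The buffer was 20 mM Tris pH 8, 2 mM beta-mercaptoethanol and 0.05% CHAPS. Cleavage was read kinetically as rising fluorescence, Ex 525/Em 598.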
# Sequence of Peroxisome proliferator-activated receptor alpha (Homo sapiens) (Q07869 whole entry, looked up): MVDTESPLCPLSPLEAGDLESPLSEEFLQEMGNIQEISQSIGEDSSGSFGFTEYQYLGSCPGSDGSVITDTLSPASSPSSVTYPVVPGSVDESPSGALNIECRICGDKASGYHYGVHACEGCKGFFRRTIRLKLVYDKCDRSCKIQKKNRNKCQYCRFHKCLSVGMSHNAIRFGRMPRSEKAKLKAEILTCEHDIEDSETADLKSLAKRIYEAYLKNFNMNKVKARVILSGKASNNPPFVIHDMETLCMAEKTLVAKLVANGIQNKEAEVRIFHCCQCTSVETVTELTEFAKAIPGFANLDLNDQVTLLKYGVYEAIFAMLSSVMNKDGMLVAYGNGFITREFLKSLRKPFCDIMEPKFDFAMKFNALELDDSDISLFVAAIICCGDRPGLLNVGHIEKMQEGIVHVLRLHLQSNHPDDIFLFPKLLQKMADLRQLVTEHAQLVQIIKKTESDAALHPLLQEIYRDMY
# Sequence of Ubiquitin carboxyl-terminal hydrolase 2 (Homo sapiens) (O75604 whole entry, looked up): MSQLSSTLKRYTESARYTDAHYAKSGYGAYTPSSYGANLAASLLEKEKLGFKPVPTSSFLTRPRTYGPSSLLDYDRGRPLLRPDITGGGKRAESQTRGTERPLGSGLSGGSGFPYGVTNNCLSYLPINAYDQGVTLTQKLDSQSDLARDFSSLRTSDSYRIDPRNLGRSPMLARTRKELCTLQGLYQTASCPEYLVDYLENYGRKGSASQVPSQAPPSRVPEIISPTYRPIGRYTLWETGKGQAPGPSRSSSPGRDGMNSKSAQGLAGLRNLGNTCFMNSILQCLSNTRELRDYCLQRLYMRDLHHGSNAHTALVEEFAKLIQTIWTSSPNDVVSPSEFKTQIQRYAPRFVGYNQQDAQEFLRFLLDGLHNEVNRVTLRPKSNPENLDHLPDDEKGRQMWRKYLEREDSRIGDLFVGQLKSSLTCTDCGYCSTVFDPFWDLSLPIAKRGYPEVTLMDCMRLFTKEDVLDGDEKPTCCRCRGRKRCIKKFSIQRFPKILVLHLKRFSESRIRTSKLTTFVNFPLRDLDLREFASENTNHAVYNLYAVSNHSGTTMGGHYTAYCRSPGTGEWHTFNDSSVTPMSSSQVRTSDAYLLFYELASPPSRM
smiles,measurement,setting,value
Nc1ccc(O)cc1,max response,[1],-0.783%
same,max response,[2],-19.2%
same,max response,[3],-8.77%
Nc1c2ccccc2nc2ccccc12,Potency,[4],15 µM (active)
same,max response,[1],-4.95%
same,outcome,[5],inactive
same,outcome,[6],inactive
same,Potency,[2],31.6 µM (active)
same,Potency,[7],10 µM (active)
CN1C(=O)c2ccccc2C1=O,activation,[8],1.05%
same,max response,[1],-1.08%
same,outcome,[5],inactive
same,max response,[2],-2.52%
same,max response,[3],-9.41%
C1=CC2C3C=CC(C3)C2C1 (configuration not stated),activation,[8],0.971%
same,max response,[1],-3.12%
same,outcome,[5],inactive
same,outcome,[6],inactive
same,max response,[2],-2.11%
same,max response,[7],-11.9%
same,max response,[3],-14.2%
O=C(c1ccccc1)c1ccccc1,Potency,[4],inactive
same,activation,[8],-0.735% and 18.8%
same,max response,[1],-0.839% and -0.419%
same,outcome,[5],inactive
same,outcome,[6],inactive
same,max response,[2],6.09% and -10.7%
same,max response,[7],-8.14%
same,max response,[3],-5.39% and 4.23%
O=C(Oc1ccccc1)c1cccc(C(=O)Oc2ccccc2)c1,max response,[1],4.8%
same,max response,[2],-2.16%
same,max response,[7],-7.52%
same,max response,[3],-18.4%
CC(C)(c1ccc(O)cc1)c1ccc(O)cc1,activation,[8],3.05% and 4.15% and 3.72%
same,max response,[1],-6.65% and -3.38% and -3.11%
same,outcome,[5],inactive
same,outcome,[6],inactive
same,max response,[2],-12.4% and -0.346% and -0.0074%
same,max response,[7],-6.17%
same,max response,[3],0.899% and -7.06% and -9.11%
CC(=O)Nc1ccc(S(=O)(=O)Nc2cc(C)on2)cc1,outcome,[9],inactive
same,outcome,[10],inactive
same,outcome,[11],inactive
same,max response,[7],3.06%
CCCCCCCCCCCCCCCC[n+]1ccccc1,Potency,[4],inactive
same,activation,[8],5.1%
same,max response,[1],1.85%
same,max response,[2],-10.4%
same,max response,[3],-27.3%
CC(C)(C)c1ccc(O)c(O)c1,activation,[8],7.39% and 2.07%
same,max response,[1],11.7% and 0.802%
same,outcome,[5],inactive
same,max response,[2],-2.01% and -13.6%
same,max response,[3],-4.72% and -5.96%
OCc1c[nH]c2ccccc12,Potency,[4],inactive
same,activation,[8],2.25%
same,max response,[1],-6.59%
same,outcome,[5],inactive
same,outcome,[6],inactive
same,max response,[2],3.93%
same,max response,[3],5.55%
Oc1ccccc1,activation,[8],-1.73% and 0.212% and 0.333%
same,max response,[1],-1.31% and -1.33% and -1.91%
same,outcome,[5],inactive
same,outcome,[6],inactive
same,max response,[2],-6.78% and -2.25% and 3.75%
same,max response,[7],2.14%
same,max response,[3],-3.62% and -6.12% and 4.72%
Nc1cccc2c(N)cccc12,max response,[1],-0.422% and -2.29%
same,outcome,[6],inactive
same,max response,[3],-10.7% and -9.55%
c1ccc2occc2c1,Potency,[4],inactive
same,Potency,[8],1.26 mM (active) and 25.1 µM (active)
same,activation,[8],2.4%
same,max response,[1],0.199% and 3.33% and -1.19%
same,outcome,[6],inactive
same,max response,[2],3.88% and -20.4% and 16.8%
same,max response,[3],-2.02% and -29.2% and -7.14%
Cc1ncc(CO)c(CO)c1O,activation,[8],-1.88%
same,max response,[1],-1.89%
same,outcome,[5],inactive
same,max response,[2],-5.07%
same,max response,[3],-15.6%
CC(=O)OC/C=C(C)/C=C/C=C(C)/C=C/C1=C(C)CCCC1(C)C,Potency,[4],inactive
same,activation,[8],-0.036% and -0.475%
same,max response,[1],-6.94% and -1.56%
same,outcome,[6],inactive
same,max response,[2],6.19% and 7.05%
same,max response,[7],-2.65%
same,max response,[3],-22.5% and -3.76%
CCCC(=O)c1cc(O)c(O)cc1O,Potency,[4],inactive
same,activation,[8],-2.11%
same,max response,[1],-3.73%
same,outcome,[5],inactive
same,max response,[2],-22.5%
same,max response,[7],30.2%
same,max response,[3],-20%

# Source: PubChem BioAssay (NCATS)
